Results reported in PubChem BioAssay (NCI).
Compounds without any hit were thinned out: in the full panel of roughly 79,000, 15% have a hit. Active and inactive are the calls of the source. Rule as the data show it: active = growth inhibition above about 70%; inactive = the rest.

Tests used:
[1] = NCI Yeast Anticancer Drug Screen. Data for the rad52 strain (AID 147);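 also: 0% = growth of vehicle-treated control cultures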; details: S. cerevisiae rad52 mutant growth inhibition, stronger effect = higher value
How it was run: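 Genetically altered yeast (DNA damage repair defect) treated with compound; inhibition calculated relative to vehicle.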

[2] = NCI Yeast Anticancer Drug Screen. Data for the wt1 strain (AID 149);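 also: 0% = growth of vehicle-treated wt1 cultures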; details: S. cerevisiae wt1 strain (SPY 50644) growth inhibition, stronger effect = higher value
How it was run: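 Vehicle-normalised growth inhibition; strain wt1; compound exposure.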

[3] = NCI Yeast Anticancer Drug Screen. Data for the rad50EPP+ strain (AID 151);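 also: 0% = growth of vehicle-treated control cultures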; details: S. cerevisiae rad50 mutant strain, stronger effect = higher value
How it was run: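 Strain rad50EPP+; compound exposure; % growth inhibition vs vehicle.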

[4] = NCI Yeast Anticancer Drug Screen. Data for the mgt1 strain (AID 153); details: S. cerevisiae mgt1 mutant growth inhibition, stronger effect = higher value
How it was run: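 Read-out: yeast growth inhibition vs vehicle control. Strain mgt1, drawn from a panel altered in DNA damage repair or cell cycle control.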

[5] = NCI Yeast Anticancer Drug Screen. Data for the rad50 strain (AID 155);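 also: 0% = growth of vehicle-only cultures of the same strain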; details: S. cerevisiae rad50 strain growth inhibition, stronger effect = higher value
How it was run: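 A DNA repair-deficient yeast mutant serves as the test organism; compound-induced growth inhibition is calculated against vehicle-treated cells.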

[6] = NCI Yeast Anticancer Drug Screen. Data for the mec2-1 strain (AID 157); details: S. cerevisiae mec2-1 strain, stronger effect = higher value
How it was run: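 Cells of the genetically defined mec2-1 yeast strain are incubated with test compound. Inhibition of growth is calculated against vehicle-treated controls.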

[7] = NCI Yeast Anticancer Drug Screen. Data for the rad14 strain (AID 159);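 also: 0% = growth of vehicle-treated control cultures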; details: S. cerevisiae rad14 strain growth inhibition, stronger effect = higher value
How it was run: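 Vehicle-treated cultures served as the baseline for growth inhibition of a DNA repair-mutant yeast strain exposed to each compound.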

[8] = NCI Yeast Anticancer Drug Screen. Data for the sgs1 mgt1 strain (AID 161);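 also: 0% = growth of cultures given vehicle only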; details: S. cerevisiae sgs1 mgt1 strain, stronger effect = higher value
How it was run: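 Read-out: growth inhibition vs vehicle controls. Cells: mutant yeast strain deficient in DNA damage repair.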

[9] = NCI Yeast Anticancer Drug Screen. Data for the cln2 rad14 strain (AID 165);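 also: 0% = growth equal to vehicle treated cultures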; details: S. cerevisiae cln2 rad14 strain, stronger effect = higher value
How it was run: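 The screen exposed genetically defined yeast (cln2 rad14) to test compounds and scored growth inhibition relative to vehicle-treated controls.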

[10] = NCI Yeast Anticancer Drug Screen. Data for the bub3 strain (AID 167); details: S. cerevisiae bub3 mutant strain, stronger effect = higher value
How it was run: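 Inhibition values come from growth of compound-treated mutant yeast normalised to vehicle-treated controls.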

[11] = NCI Yeast Anticancer Drug Screen. Data for the wt2 strain (AID 169);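 also: 0% = growth of vehicle-treated yeast cultures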; details: S. cerevisiae wt2 strain growth inhibition, stronger effect = higher value
How it was run: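 Steps: yeast strain treated with compound; growth recorded; inhibition calculated relative to cultures given vehicle alone.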

[12] = NCI Yeast Anticancer Drug Screen. Data for the mlh1 strain (AID 171);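 also: 0% = growth of vehicle-treated control cultures of the same strain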; details: S. cerevisiae mlh1 strain growth inhibition, stronger effect = higher value
How it was run: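 Yeast screen: mutant strain plus compound, growth scored against vehicle control wells.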

[13] = NCI Yeast Anticancer Drug Screen. Data for the sgs1 strain (AID 173);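 also: 0% = growth of vehicle-only control cultures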; details: S. cerevisiae sgs1 mutant, stronger effect = higher value
How it was run: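 Inhibition of yeast growth served as the measure. The mutant strain was treated with each compound, and growth was normalised to cultures receiving vehicle alone.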

[14] = NCI Yeast Anticancer Drug Screen. Data for the mlh1 rad18 strain (AID 175); details: S. cerevisiae mlh1 rad18 strain growth inhibition, stronger effect = higher value
How it was run: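 Compound-treated yeast growth, normalised to vehicle controls. Strain bears defined DNA repair mutations.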

[15] = NCI Yeast Anticancer Drug Screen. Data for the rad18 strain (AID 177); details: S. cerevisiae rad18 mutant growth inhibition, stronger effect = higher value
How it was run: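 Inhibition values reflect reduced yeast growth compared with vehicle-treated controls, using a strain engineered with a DNA damage repair defect.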

[16] = at 5.0 µM (retest, dose inferred, filed as 0.5)
[17] = at 50.0 µM (retest, dose inferred, filed as 5.0)

Measured: growth inhibition

O=S1(=O)CCC2=CC(C(F)(F)F)=CC(C(F)(F)F)=CN21
inactive: [1]; at 1.2 µM 26% | [1]; at 3.7 µM 42% | [2]; at 1.2 µM 2% | [2]; at 3.7 µM 29% | [2]; at 11.0 µM 53% | [3]; at 1.2 µM 2% | [3]; at 3.7 µM 16% | [3]; at 11.0 µM 24% | [3]; at 33.0 µM 38% | [4]; at 1.2 µM 15% | [4]; at 3.7 µM 27% | [4]; at 11.0 µM 55% | [5]; at 1.2 µM 61% | [5]; [16] 38% | [6]; at 1.2 µM 52% | [6]; at 3.7 µM 61% | [6]; [16] 66% | [7]; at 1.2 µM 25% | [7]; at 3.7 µM 38% | [7]; at 11.0 µM 67% | [8]; [16] 59% | [9]; [16] 13% | [10]; at 1.2 µM 26% | [10]; at 3.7 µM 52% | [10]; [16] 57% | [11]; at 1.2 µM 3% | [11]; at 3.7 µM 14% | [11]; at 11.0 µM 51% | [12]; at 1.2 µM 27% | [12]; at 3.7 µM 36% | [12]; at 11.0 µM 67% | [13]; at 1.2 µM 51% | [13]; at 3.7 µM 67% | [15]; at 1.2 µM 54% | [15]; at 3.7 µM 67%
active: [1]; at 11.0 µM 71% | [1]; at 33.0 µM 89% | [1]; at 100.0 µM 98% | [2]; at 33.0 µM 83% | [2]; at 100.0 µM 98% | [3]; at 100.0 µM 79% | [4]; at 33.0 µM 82% | [4]; at 100.0 µM 98% | [5]; at 3.7 µM 71% | [5]; at 11.0 µM 79% | [5]; at 33.0 µM 89% | [5]; [17] 96% | [5]; at 50.0 µM 95.5% | [5]; at 100.0 µM 98% | [6]; at 11.0 µM 81% | [6]; at 33.0 µM 93% | [6]; [17] 97% | [6]; at 50.0 µM 97.9% | [6]; at 100.0 µM 99% | [7]; at 33.0 µM 91% | [7]; at 100.0 µM 98% | [8]; [17] 98% | [8]; at 50.0 µM 94.4% | [9]; [17] 92% | [9]; at 50.0 µM 83.9% | [10]; at 11.0 µM 78% | [10]; at 33.0 µM 92% | [10]; [17] 89% | [10]; at 50.0 µM 96.9% | [10]; at 100.0 µM 98% | [11]; at 33.0 µM 83% | [11]; at 100.0 µM 98% | [12]; at 33.0 µM 86% | [12]; at 100.0 µM 98% | [13]; at 11.0 µM 80% | [13]; at 33.0 µM 94% | [13]; at 100.0 µM 99% | [14]; [16] 76% | [14]; [17] 98% | [14]; at 50.0 µM 97.2% | [15]; at 11.0 µM 79% | [15]; at 33.0 µM 90% | [15]; at 100.0 µM 97%
